24 sequences from the OligoGym collection can be followed below.
Further: reference of the scale not given here.

The first assay deals with SLC26A5. The assay is described as follows: pooled miR-30 sensor sort-seq; sequence = guide strand. Particulars: shRNA.
In turn, TTGTCCTTTGTGTGTAGTCTTT yielded a sensor-assay potency score (higher = more potent) of -0.811. Regarding TATACAAGTCGCTATTTGCATA, the sensor-assay potency score (higher = more potent) is -1.73. With TAAATCTTTGCATTTCCTCAGG, the sensor-assay potency score (higher = more potent) was -0.693.

As to TATCATCTGGTACTAATCGAAC, the sensor-assay potency score (higher = more potent) was -1.32.

TTCTGCAACACAGCAACTGTAC: the sensor-assay potency score (higher = more potent) was -0.438. With TTGCATAGTAAATTGGTGCATT, the sensor-assay potency score (higher = more potent) is -0.361.

On to TAACATTCTGCAACACAGCAAC, for which the sensor-assay potency score (higher = more potent) is -0.753.

Sequence TTTCCAAGGACTTTGTAGCTTG came in with a sensor-assay potency score (higher = more potent) of -0.312. As to TTGTGTGTAGTCTTTCCTGGAG, the sensor-assay potency score (higher = more potent) was -0.0771. Take TTTCGTTTTAATGCATTGCTAT: the sensor-assay potency score (higher = more potent) is -0.563. Same read-out and setting: with TTAATGAGGCCAAACAACCTGC the figure was -0.462; with TAGTCTTTCCTGGAGGACCGGA, -0.913.

In another assay the target is SLC26A8. The assay is described as above. Particulars: shRNA.
For the sequence TTGAATTGTCATTCTTGTCTGT, the sensor-assay potency score (higher = more potent) came out at 0.809. Still for that read-out and setting: to TTTACAAATGTAATTGAGCTGC belongs -0.345; to TTGAGCTTCATCTCTTTGGAGA, -0.991. Same read-out and setting: to AATCGATACATACACATCCATT belongs -1.59; to TGAATTGTCATTCTTGTCTGTT, -0.0701. On to TTAGGTAGTAAACATTTACAAA, for which the sensor-assay potency score (higher = more potent) is -1.21. TTTTATATCTTGAATTGTCATT: the sensor-assay potency score (higher = more potent) was -1.25. On to TTTATTTTCAAATCGCTCTGTG, for which the sensor-assay potency score (higher = more potent) worked out at 0.487. Sequence TTGATTTTTCTGAGACACGGAC returned a sensor-assay potency score (higher = more potent) of -0.723.

In turn, TAATCGATACATACACATCCAT had a sensor-assay potency score (higher = more potent) of -0.25. The same measure, in the same setting: to TAGTCCTAGCAATAGCACCAGT belongs -1.08; to TTATCCTGGATAATAGTCCTAG, -0.541.
